Drawing on article PMC11006913, this text covers binding signal for 3 sequences.

Assay in all cases: PBM; 200 nM protein, PBS
Conditions in all cases: dsDNA, one strand shown

The target in experiment [1] is T1, SIX6 (Homo sapiens, UniProt O95475 114-200, L167I).
T1 sequence: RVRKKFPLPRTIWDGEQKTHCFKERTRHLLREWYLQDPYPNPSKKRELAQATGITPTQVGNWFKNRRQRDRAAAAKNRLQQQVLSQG

Experiment [2] addresses T2, SIX6 (Homo sapiens, UniProt O95475 114-200, L143V).
T2 sequence: T1 sequence with L30V, I54L

Experiment [3] concerns the target PRRX1 (Homo sapiens, UniProt P54821 80-166, F113S).
The target in experiment [4] is T3, SIX6 (Homo sapiens, UniProt O95475 114-200, H141N).
T3 sequence: T1 sequence with H28N, I54L

The target in experiment [5] is T4, SIX6 (Homo sapiens, UniProt O95475 114-200, T165P).
T4 sequence: T1 sequence with T52P, I54L

The target in experiment [6] is T5, SIX6 (Homo sapiens, UniProt O95475 114-200, L167M).
T5 sequence: T1 sequence with I54M

The target of experiment [7] is T6, SIX6 (Homo sapiens, UniProt O95475 114-200, L143M).
T6 sequence: T1 sequence with L30M, I54L

The target in experiment [8] is T7, SIX6 (Homo sapiens, UniProt O95475 114-200, L143I).
T7 sequence: T1 sequence with L30I, I54L

Experiment [9] addresses T8, SIX6 (Homo sapiens, UniProt O95475 114-200, T165G).
T8 sequence: T1 sequence with T52G, I54L

Experiment [10] deals with T9, SIX6 (Homo sapiens, UniProt O95475 114-200, T139Q).
T9 sequence: T1 sequence with T26Q, I54L

Experiment [11] addresses T10, SIX6 (Homo sapiens, UniProt O95475 114-200, T165A).
T10 sequence: T1 sequence with T52A, I54L

Experiment [12] deals with T11, SIX6 (Homo sapiens, UniProt O95475 114-200, L167V).
T11 sequence: T1 sequence with I54V

The target of experiment [13] is T12, SIX6 (Homo sapiens, UniProt O95475 114-200).
T12 sequence: T1 sequence with I54L

Experiment [14] addresses T13, SIX6 (Homo sapiens, UniProt O95475 114-200, T165I).
T13 sequence: T1 sequence with T52I, I54L

Experiment [15] addresses PRRX1 (Homo sapiens, UniProt P54821 80-166).
For experiment [16], the target named is HOXC10 (Homo sapiens, UniProt Q9NYD6 254-340).
The target of experiment [17] is T14, PAX4 (Homo sapiens, UniProt O43316 9-242, R200K).
T14 sequence: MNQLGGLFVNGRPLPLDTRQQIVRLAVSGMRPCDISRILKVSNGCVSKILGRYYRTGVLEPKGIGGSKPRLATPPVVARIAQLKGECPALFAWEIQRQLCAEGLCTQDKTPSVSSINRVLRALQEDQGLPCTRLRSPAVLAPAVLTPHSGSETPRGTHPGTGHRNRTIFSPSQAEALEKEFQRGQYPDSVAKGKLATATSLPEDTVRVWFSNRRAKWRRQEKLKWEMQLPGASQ

The target in experiment [18] is T15, PAX4 (Homo sapiens, UniProt O43316 9-242).
T15 sequence: T14 sequence with K192R

The target of the next experiment is T16, NKX2-6 (Homo sapiens, UniProt A6NCS4 118-204, R150C).
T16 sequence: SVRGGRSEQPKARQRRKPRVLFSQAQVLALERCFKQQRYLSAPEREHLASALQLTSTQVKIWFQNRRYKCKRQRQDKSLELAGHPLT

The target of experiment [19] is T17, PAX4 (Homo sapiens, UniProt O43316 9-242, R200Q).
T17 sequence: T14 sequence with K192Q

Experiment [20] concerns the target T18, PAX4 (Homo sapiens, UniProt O43316 9-242, F177V).
T18 sequence: T14 sequence with F169V, K192R

Experiment [21] addresses HOXC10 (Homo sapiens, UniProt Q9NYD6 254-340, K271E).
Experiment [22] concerns the target T19, PAX4 (Homo sapiens, UniProt O43316 9-242, F177Y).
T19 sequence: T14 sequence with F169Y, K192R

For experiment [23], the target named is T20, PAX4 (Homo sapiens, UniProt O43316 9-242, R227W).
T20 sequence: T14 sequence with K192R, R219W

Experiment [24] addresses HOXA2 (Homo sapiens, UniProt O43364 129-215, R185T).
For experiment [25], the target named is ALX3 (Homo sapiens, UniProt O95076 139-225, N203Q).
In experiment [26] the target is HOXA2 (Homo sapiens, UniProt O43364 129-215, R185K).
The target of experiment [27] is ALX3 (Homo sapiens, UniProt O95076 139-225).
For experiment [28], the target named is ALX3 (Homo sapiens, UniProt O95076 139-225, L168Q).
Experiment [29] deals with ALX3 (Homo sapiens, UniProt O95076 139-225, L168V).
The target of experiment [30] is HOXA2 (Homo sapiens, UniProt O43364 129-215, Y150S).
Experiment [31] has as its target ALX3 (Homo sapiens, UniProt O95076 139-225, N203S).
Experiment [32] has as its target HOXA2 (Homo sapiens, UniProt O43364 129-215).

Numbering of substitutions follows the chain as printed.

HOXC10 (Homo sapiens, UniProt Q9NYD6 254-340), sequence (Q9NYD6 254-340): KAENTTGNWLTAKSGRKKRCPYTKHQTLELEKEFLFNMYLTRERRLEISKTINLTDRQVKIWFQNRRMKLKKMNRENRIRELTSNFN
HOXA2 (Homo sapiens, UniProt O43364 129-215, R185T), sequence (O43364 129-215 R185T): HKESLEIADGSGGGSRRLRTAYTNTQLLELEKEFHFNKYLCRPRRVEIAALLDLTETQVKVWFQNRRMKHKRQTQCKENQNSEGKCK
ALX3 (Homo sapiens, UniProt O95076 139-225), sequence (O95076 139-225): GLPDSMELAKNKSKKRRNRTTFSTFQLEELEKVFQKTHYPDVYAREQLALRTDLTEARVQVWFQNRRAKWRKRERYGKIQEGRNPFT
ALX3 (Homo sapiens, UniProt O95076 139-225, L168Q), sequence (O95076 139-225 L168Q): as the sequence (O95076 139-225) above, with L30Q counted along it
HOXA2 (Homo sapiens, UniProt O43364 129-215, R185K), sequence (O43364 129-215 R185K): as the sequence (O43364 129-215 R185T) above, with T57K counted along it
HOXA2 (Homo sapiens, UniProt O43364 129-215), sequence (O43364 129-215): as the sequence (O43364 129-215 R185T) above, with T57R counted along it
PRRX1 (Homo sapiens, UniProt P54821 80-166), sequence (P54821 80-166): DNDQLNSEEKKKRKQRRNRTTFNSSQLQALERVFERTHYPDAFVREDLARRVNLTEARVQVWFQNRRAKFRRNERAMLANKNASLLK
HOXA2 (Homo sapiens, UniProt O43364 129-215, Y150S), sequence (O43364 129-215 Y150S): as the sequence (O43364 129-215 R185T) above, with Y22S, T57R counted along it
ALX3 (Homo sapiens, UniProt O95076 139-225, N203Q), sequence (O95076 139-225 N203Q): as the sequence (O95076 139-225) above, with N65Q counted along it
ALX3 (Homo sapiens, UniProt O95076 139-225, N203S), sequence (O95076 139-225 N203S): as the sequence (O95076 139-225) above, with N65S counted along it
PRRX1 (Homo sapiens, UniProt P54821 80-166, F113S), sequence (P54821 80-166 F113S): as the sequence (P54821 80-166) above, with F34S counted along it
HOXC10 (Homo sapiens, UniProt Q9NYD6 254-340, K271E), sequence (Q9NYD6 254-340 K271E): as the sequence (Q9NYD6 254-340) above, with K18E counted along it
ALX3 (Homo sapiens, UniProt O95076 139-225, L168V), sequence (O95076 139-225 L168V): as the sequence (O95076 139-225) above, with L30V counted along it

Consider CGGGCCCC, for which the binding signal in the experiment with SIX6 [1] is 8.63 upbm affinity estimate (log intensity, higher = more binding, comparable within an allelic series); with SIX6 [2] it was 8.6 upbm affinity estimate (log intensity, higher = more binding, comparable within an allelic series); in the experiment with PRRX1 [3], 9.02 upbm affinity estimate (log intensity, higher = more binding, comparable within an allelic series); with SIX6 [4], 8.71 upbm affinity estimate (log intensity, higher = more binding, comparable within an allelic series); with SIX6 [5] it was 8.8 upbm affinity estimate (log intensity, higher = more binding, comparable within an allelic series); with SIX6 [6] it was 8.68 upbm affinity estimate (log intensity, higher = more binding, comparable within an allelic series). Further, the binding signal is 8.6 upbm affinity estimate (log intensity, higher = more binding, comparable within an allelic series) in the experiment with SIX6 [7]; 8.75 upbm affinity estimate (log intensity, higher = more binding, comparable within an allelic series) with SIX6 [8]; 8.71 upbm affinity estimate (log intensity, higher = more binding, comparable within an allelic series) with SIX6 [9]; 8.68 upbm affinity estimate (log intensity, higher = more binding, comparable within an allelic series) with SIX6 [10]; 8.73 upbm affinity estimate (log intensity, higher = more binding, comparable within an allelic series) in the experiment with SIX6 [11]; 8.59 upbm affinity estimate (log intensity, higher = more binding, comparable within an allelic series) with SIX6 [12]. Also, the binding signal in the experiment with SIX6 [13] was 8.64 upbm affinity estimate (log intensity, higher = more binding, comparable within an allelic series); with SIX6 [14], 8.66 upbm affinity estimate (log intensity, higher = more binding, comparable within an allelic series); with PRRX1 [15], 9.32 upbm affinity estimate (log intensity, higher = more binding, comparable within an allelic series).

CAGCGCCG: the binding signal was 8.83 upbm affinity estimate (log intensity, higher = more binding, comparable within an allelic series) with SIX6 [1]; 8.75 upbm affinity estimate (log intensity, higher = more binding, comparable within an allelic series) with SIX6 [2]; 9.95 upbm affinity estimate (log intensity, higher = more binding, comparable within an allelic series) with HOXC10 [16]; 9.2 upbm affinity estimate (log intensity, higher = more binding, comparable within an allelic series) with PAX4 [17]; 8.78 upbm affinity estimate (log intensity, higher = more binding, comparable within an allelic series) with SIX6 [4]; 8.87 upbm affinity estimate (log intensity, higher = more binding, comparable within an allelic series) with SIX6 [5]. Moreover, the binding signal with PAX4 [18] was 9.2 upbm affinity estimate (log intensity, higher = more binding, comparable within an allelic series); with SIX6 [6] it was 8.78 upbm affinity estimate (log intensity, higher = more binding, comparable within an allelic series); in the experiment with SIX6 [7], 8.76 upbm affinity estimate (log intensity, higher = more binding, comparable within an allelic series); with SIX6 [8], 8.8 upbm affinity estimate (log intensity, higher = more binding, comparable within an allelic series); in the experiment with SIX6 [9], 8.83 upbm affinity estimate (log intensity, higher = more binding, comparable within an allelic series); with SIX6 [10], 8.77 upbm affinity estimate (log intensity, higher = more binding, comparable within an allelic series). The binding signal in the experiment with NKX2-6 was 9.39 upbm affinity estimate (log intensity, higher = more binding, comparable within an allelic series); with SIX6 [11] it was 8.74 upbm affinity estimate (log intensity, higher = more binding, comparable within an allelic series); with PAX4 [19], 9.26 upbm affinity estimate (log intensity, higher = more binding, comparable within an allelic series); with PAX4 [20] it was 9.19 upbm affinity estimate (log intensity, higher = more binding, comparable within an allelic series); with HOXC10 [21], 9.93 upbm affinity estimate (log intensity, higher = more binding, comparable within an allelic series); in the experiment with SIX6 [12] it was 8.79 upbm affinity estimate (log intensity, higher = more binding, comparable within an allelic series). The binding signal is 9.21 upbm affinity estimate (log intensity, higher = more binding, comparable within an allelic series) in the experiment with PAX4 [22]; 8.78 upbm affinity estimate (log intensity, higher = more binding, comparable within an allelic series) with SIX6 [13]; 8.74 upbm affinity estimate (log intensity, higher = more binding, comparable within an allelic series) with SIX6 [14]; 9.19 upbm affinity estimate (log intensity, higher = more binding, comparable within an allelic series) with PAX4 [23].

For the sequence CGTCGCGC, the binding signal with SIX6 [1] was 9.07 upbm affinity estimate (log intensity, higher = more binding, comparable within an allelic series); with SIX6 [2] it was 9.04 upbm affinity estimate (log intensity, higher = more binding, comparable within an allelic series); with SIX6 [4], 9.11 upbm affinity estimate (log intensity, higher = more binding, comparable within an allelic series); in the experiment with SIX6 [5], 9.07 upbm affinity estimate (log intensity, higher = more binding, comparable within an allelic series); in the experiment with SIX6 [6] it was 9 upbm affinity estimate (log intensity, higher = more binding, comparable within an allelic series); with SIX6 [7], 9.11 upbm affinity estimate (log intensity, higher = more binding, comparable within an allelic series). For the same sequence, the binding signal with SIX6 [8] was 9.05 upbm affinity estimate (log intensity, higher = more binding, comparable within an allelic series); in the experiment with SIX6 [9], 9.08 upbm affinity estimate (log intensity, higher = more binding, comparable within an allelic series); with HOXA2 [24], 7.22 upbm affinity estimate (log intensity, higher = more binding, comparable within an allelic series); in the experiment with SIX6 [10], 9.27 upbm affinity estimate (log intensity, higher = more binding, comparable within an allelic series); with ALX3 [25], 7.76 upbm affinity estimate (log intensity, higher = more binding, comparable within an allelic series); with SIX6 [11] it was 9.17 upbm affinity estimate (log intensity, higher = more binding, comparable within an allelic series). The binding signal is 10.4 upbm affinity estimate (log intensity, higher = more binding, comparable within an allelic series) with HOXA2 [26]; 8.92 upbm affinity estimate (log intensity, higher = more binding, comparable within an allelic series) in the experiment with SIX6 [12]; 7.7 upbm affinity estimate (log intensity, higher = more binding, comparable within an allelic series) in the experiment with ALX3 [27]; 9.06 upbm affinity estimate (log intensity, higher = more binding, comparable within an allelic series) with SIX6 [13]; 7.79 upbm affinity estimate (log intensity, higher = more binding, comparable within an allelic series) with ALX3 [28]; 8.97 upbm affinity estimate (log intensity, higher = more binding, comparable within an allelic series) with SIX6 [14]. Also, the binding signal with ALX3 [29] was 7.7 upbm affinity estimate (log intensity, higher = more binding, comparable within an allelic series); with HOXA2 [30], 10.5 upbm affinity estimate (log intensity, higher = more binding, comparable within an allelic series); with ALX3 [31], 7.8 upbm affinity estimate (log intensity, higher = more binding, comparable within an allelic series); with HOXA2 [32] it was 7.41 upbm affinity estimate (log intensity, higher = more binding, comparable within an allelic series).
